Measured values from PubChem BioAssay.
“And” between values parts separate entries of the source, which are not always exact repeats. Identical values can stand only once. The source made the active and inactive calls.

What was measured:
[1] = A549 cell viability effects, profiling panel, calcein-AM fluorescence, 48 h, basal (AID 1162); conditions: higher = more signal
[2] = adipocyte viability effects, profiling panel, cell-based, 3T3-L1 adipocytes, calcein-AM fluorescence, 48 h, basal (AID 1163); conditions: 3T3-L1 adipocytes viability, higher = more signal
[3] = HepG2 cell viability effects, profiling panel, calcein-AM fluorescence, 48 h, basal (AID 1164); conditions: higher = more signal
[4] = MM1S cell viability effects, profiling panel, calcein-AM fluorescence, 48 h, basal (AID 1165); conditions: higher = more signal;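 note: viability of MM1S multiple myeloma cells under basal unstimulated conditions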
[5] = basal RPMI8226 viability, no added stimulus, profiling panel, cell-based, calcein-AM fluorescence, 48 h, PK04 Diversity Set (AID 1166); conditions: RPMI8226 myeloma viability, higher = more signal;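 note: cells grown under basal conditions without added stimulus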
[6] = basal HepG2 mitochondrial membrane potential changes, profiling panel, cell-based, JC-1 fluorescence, 24 h, 100 nL compound (AID 1167); conditions: higher = more signal
[7] = basal 3T3-L1 adipocyte mitochondrial potential changes, profiling panel, cell-based, JC-1 fluorescence, 3T3-L1 adipocytes, 24 h, 100 nL compound (AID 1168); conditions: JC-1 mitochondrial fluorescence, higher = more signal, called active from +8 up or from −8 down
[8] = basal RPMI8226 mitochondrial membrane potential changes, profiling panel, cell-based, JC-1 fluorescence, 24 h, 100 nL compound (AID 1169); conditions: RPMI8226 myeloma, JC-1 mitochondrial potential fluorescence, higher = more signal
[9] = basal MM1S mitochondrial membrane potential changes, profiling panel, cell-based, JC-1 fluorescence, 24 h, 100 nL compound (AID 1170); conditions: higher = more signal
[10] = A549 lung cancer cell viability effects, profiling panel, resazurin fluorescence, 24 h, PK04 Diversity Set (AID 1171); conditions: higher = more signal, called active from +8 up or from −8 down
Note: test concentration not given here.

## CC(C)=NO[C@@H](C)c1cc(-c2c(C)cc(C)cc2C)no1
[1]
  z-score: -0.846
[2]
  z-score: 0.38
[3]
  z-score: -0.242
[4]
  z-score: -0.309
[5]
  z-score: -0.416
[6]
  z-score: -0.182
[7]
  z-score: 0.478 (inactive)
[8]
  z-score: -0.328
[9]
  z-score: -0.39
[10]
  z-score: 0.0477 (inactive)

## C=CCN(C(=O)C(c1cccs1)N(C(=O)/C=C\C(=O)O)C(C)(C)CO)c1ccc(OC)cc1 (stereo not given)
[1]
  z-score: 3.04 and 1.76
[2]
  z-score: 1.09 and 0.718
[3]
  z-score: 0.717 and 1.1
[4]
  z-score: 1.61 and 1.55
[5]
  z-score: -0.223 and 1.05
[6]
  z-score: 1.16 and 0.287
[7]
  z-score: 2.24 (inactive) and 0.954 (inactive)
[8]
  z-score: -0.567 and 0.754
[9]
  z-score: 0.212 and 0.326
[10]
  z-score: 0.579 (inactive) and -0.0357 (inactive)

## C[C@@H](c1ccccc1)N1C(=O)[C@H]2[C@H]3[C@H](O)[C@H](O)CC(=O)[C@@H]3CC[C@H]2C1=O
[1]
  z-score: 0.0128
[2]
  z-score: 0.762
[3]
  z-score: 1.15
[4]
  z-score: 0.288
[5]
  z-score: -1.17
[6]
  z-score: 0.921
[7]
  z-score: 2.42 (inactive)
[8]
  z-score: -0.438
[9]
  z-score: 1.65
[10]
  z-score: -0.1 (inactive)

## C=CCN(C(=O)C(c1cccs1)N(C(=O)/C=C\C(=O)O)C(C)(C)CO)C(C)(C)C (stereo not given)
[1]
  z-score: 0.923 and 0.435
[2]
  z-score: 0.373 and 0.179
[3]
  z-score: 1.24 and 1.74
[4]
  z-score: 0.151 and 1.58
[5]
  z-score: -0.161 and 0.234
[6]
  z-score: 1.04 and 1.38
[7]
  z-score: 0.19 (inactive) and 0.713 (inactive)
[8]
  z-score: -0.82 and 0.0107
[9]
  z-score: 0.0872 and 0.0595
[10]
  z-score: -0.465 (inactive) and -0.596 (inactive)

## C=C[C@@H](C)[C@@H](O)c1ccc(O)c2ccccc12
[1]
  z-score: 0.799 and -0.778
[2]
  z-score: -0.468 and 0.56
[3]
  z-score: -0.165 and -1.36
[4]
  z-score: -2.83 and -2.76
[5]
  z-score: -1.07 and -1.45
[6]
  z-score: -2.11 and -2.44
[7]
  z-score: -0.672 (inactive) and -0.253 (inactive)
[8]
  z-score: -0.994 and -0.39
[9]
  z-score: -1.51 and -1.39
[10]
  z-score: -0.852 (inactive) and -0.3 (inactive)

## C=CCN(C(=O)C1N(CCOCCO)C(=O)C2C(C(=O)O)C3C=CC21O3)C(C)(C)C (stereo not given)
[1]
  z-score: -0.186 and -0.328
[2]
  z-score: 0.0948 and -1.23
[3]
  z-score: 0.108 and 0.442
[4]
  z-score: 1.01 and 0.916
[5]
  z-score: -0.114 and 0.817
[6]
  z-score: -0.58 and -0.767
[7]
  z-score: -0.693 (inactive) and -0.523 (inactive)
[8]
  z-score: -0.691 and 0.591
[9]
  z-score: 1.93 and 0.501
[10]
  z-score: 0.161 (inactive) and -0.73 (inactive)

## CC(C)OC(=O)C=C1C[C@@H](c2ccccc2)O[C@@H](c2ccccc2)O1
[1]
  z-score: 0.604 and -0.204
[2]
  z-score: 0.211 and 0.24
[3]
  z-score: 1.57 and 0.805
[4]
  z-score: -1.8 and -3.29
[5]
  z-score: -0.192 and -1.79
[6]
  z-score: 1.06 and -0.0936
[7]
  z-score: 0.383 (inactive) and 1.71 (inactive)
[8]
  z-score: -0.374 and -0.422
[9]
  z-score: -2.57 and -3.36
[10]
  z-score: 1.28 (inactive) and 0.255 (inactive)

## COC(=O)C1=C2N(Cc3ccccc3)C(C)=C(C(=O)OC)[C@@H](c3ccccc3)N2C(=O)[C@](O)(C(=O)OC)C1
[1]
  z-score: -0.104 and 1.11
[2]
  z-score: 0.387 and -1.41
[3]
  z-score: -0.102 and 0.511
[4]
  z-score: -0.397 and -0.107
[5]
  z-score: -1.16 and 0.38
[6]
  z-score: 0.574 and 0.276
[7]
  z-score: -0.0488 (inactive) and -0.394 (inactive)
[8]
  z-score: -0.848 and 0.573
[9]
  z-score: 0.127 and 0.0283
[10]
  z-score: 1.83 (inactive) and -0.59 (inactive)

## CC(C)OC(=O)C=C1C[C@@H](c2cccc(C(F)(F)F)c2)O[C@@H](c2cccc(C(F)(F)F)c2)O1
[1]
  z-score: 0.133 and 0.343
[2]
  z-score: -0.425 and 0.279
[3]
  z-score: 0.957 and 0.258
[4]
  z-score: -0.499 and -1
[5]
  z-score: -0.195 and -0.167
[6]
  z-score: -0.447 and 0.606
[7]
  z-score: 0.297 (inactive) and 0.121 (inactive)
[8]
  z-score: -0.897 and -0.238
[9]
  z-score: -3.24 and -1.09
[10]
  z-score: 0.308 (inactive) and 1 (inactive)

## Cc1cc2c(nc1C)CCCN2CC(C)ON=C[C@@H](C)[C@H](OCc1ccccc1)C(C)C (stereo not given in full)
[1]
  z-score: -0.351
[2]
  z-score: -0.641
[3]
  z-score: 0.122
[4]
  z-score: -1.24
[5]
  z-score: -0.583
[6]
  z-score: -0.741
[7]
  z-score: -0.827 (inactive)
[8]
  z-score: 0.708
[9]
  z-score: -0.483
[10]
  z-score: -0.522 (inactive)
